# Shown are actives, neighbours in structure and some others; about 20% of the full set was active somewhere.
# Pf growth 96h – Primary qHTS for delayed death inhibitors of the malarial parasite plastid, 96 hour incubation; AID 504834, 2011; Potency, µM (series often up to 28.7 µM), for the others: at the top dose activity change, negative = inhibition, usual class: inhibitors; actives 6.9% (n = 320,000); P. falciparum luciferase reporter growth, 96 h; further: potency means the concentration at half of the fitted maximal effect; on the % scale 0 is the no-effect control and ±100 the full control effect
#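 Readout is luminescence from an integrated firefly luciferase in P. falciparum. Red cells, 2% hematocrit and 0.05% parasitemia final, were cultured with compound through two parasite generations (96 hours) at 37 C, 5% CO2.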
# HCMV antiviral – qHTS Assay for inhibitors of the human cytomegalovirus (HCMV). HFF cells, HCMV-luciferase reporter, 72 h; hits give low values. activity change, negative = inhibition, % at 57.5 µM. actives 4.5% (n = 410,000); in the data active means activity change below about -60%; inconclusive means no clear call, values can overlap the other calls; inactive means above about -39%; further: on the % scale 0 is the no-effect control and ±100 the full control effect
#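 Screen run at 2 compound doses on HFFs infected with reporter HCMV, MOI 1 PFU/cell. Luciferase activity from cell lysates at 72 h post infection gave inhibition relative to buffer-only and Salinomycin wells.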
# Pf growth 48h – Primary qHTS for delayed death inhibitors of the malarial parasite plastid, 48 hour incubation | P. falciparum luciferase growth in erythrocytes, 48 h | actives 5.9% (n = 310,000) | Potency, µM (series often up to 28.7 µM), without a hit: top-dose activity change, negative = inhibition, hits mostly inhibitors | AID 504832, 2011; further: potency means the concentration at half of the fitted maximal effect; on the % scale 0 is the no-effect control and ±100 the full control effect
#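 Growth was read as firefly luciferase luminescence after a 48 h, 37 C, 5% CO2 exposure of compounds to reporter-bearing P. falciparum cultures (0.1% parasitemia, 2% hematocrit final) in Albumax-supplemented RPMI 1640.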
# Cycloheximide cs – Cycloheximide Counterscreen for Small Molecule Inhibitors of Shiga Toxin; cell reporter, cycloheximide protein synthesis inhibition counterscreen; actives 12% (n = 300,000); max response, %; in the data active means max response mostly above about 13%, no sharp cut-off; inactive means mostly below about 14%; further: read at 38.3 µM for the half of the compounds with a filed dose; 0% is about no effect
# Shiga inhibitor – A qHTS for Small Molecule Inhibitors of Shiga Toxin. actives 9.2% (n = 290,000). AID 2315, 2010. Vero cells, Shiga toxin protein synthesis inhibition reporter. inhibition, % at 38.7 µM; in the data active means inhibition mostly above about 28%, no sharp cut-off; inactive means mostly below about 43%; further: 0% is about no effect
# * = called active by the depositor; ? = inconclusive; . = not tested or not shown. Unless noted, the call rests on the fitted dose curve; in most records, active means well fitted inhibition curve with a large enough effect; inconclusive means small, poorly fitted or top-dose-only effect, or another doubt; inactive means no such curve, though single readings can be large or run the other way.
SMILES,Pf growth 96h,HCMV antiviral,Pf growth 48h,Cycloheximide cs,Shiga inhibitor
COC(=O)c1cn(NC(=O)c2cnccn2)c(=O)c2ccccc12,-10%,32,9.3µM*,-2,-17
O=C(CNC(=O)c1ccccc1)OCc1nc2ccccc2s1,120%,33,155%,42*,49*
O=C(NCc1cccc(C(F)(F)F)c1)C1CCN(c2ncccn2)CC1,22%,16,8%,-3,23
Cn1ncc([N+](=O)[O-])c1C(=O)Nc1ccccc1,-11%,-11,?,5,-2
O=C(Nc1ccc(F)cc1)N1CCc2ccccc2C1,32%,-16,84%,51*,91*
Cn1c2c(c(=O)n(C)c1=O)C(C(F)(F)F)(C(F)(F)F)N=C(c1ccc(Cl)cc1)N2,1.5µM*,.,?,6,-14
O=c1oc2ccccc2c(O)c1[C@H]1c2ccc(O)cc2Oc2c1c(=O)oc1ccccc21,19%,-93*,-1%,-1,13
CN(C)c1ccc(C=c2c3cc([N+](=O)[O-])ccc3n3c2cc(-c2ccccc2)[n+]3C)cc1,.,-100*,.,.,.
CCCCS(=O)(=O)c1oc(-c2cccs2)nc1S(=O)(=O)c1ccc(F)cc1,.,-98*,.,.,.
Cc1nn(Cc2cccc(F)c2)c(C)c1NC(=O)c1ccc(COc2ccccc2Cl)cc1,.,-76*,13µM*,18,6
CC(=O)Nc1ccc2nc(N)sc2c1,.,99,.,.,.
O=C(Nc1cc2c(cc1Cl)OCCCO2)c1ccco1,232%,-4,228%,80*,105*
NCc1csc(Nc2ncccn2)n1,.,7,.,.,.
CCCc1nc2oc3cc(OC)ccc3c(=O)c2c(=O)n1Cc1ccco1,15%,-20,9.3µM*,-4,-24
CCOc1ccc(C(=O)N2CCN(c3ccccc3)CC2)cc1,-7%,-9,59%,11,30*
CCOC(=O)C1=C(C)N=c2s/c(=C/c3cccc([N+](=O)[O-])c3O)c(=O)n2C1c1cc(OC)c(OC)c(OC)c1 (centres undefined),?,-30,1µM*,-3,-15
Cn1ncc([N+](=O)[O-])c1C(=O)Nc1ccc(-c2ccccc2)cc1,-4%,48,-10%,13*,.
O=C1C2C3CCCC3=C3CCCC3C2C(=O)N1c1ccccc1 (centres undefined),-16%,-5,.,1,-12
CCCCN1CCc2c(c3ccccc3n2Cc2ccccc2)C1,6.6µM*,?,10µM*,-3,-8
CCN(CC)C(=O)CN1C(=O)COc2ccc(S(=O)(=O)N3CCOCC3)cc21,.,1,.,.,.
COc1ccc(CN2C(=O)C(n3c(C)ccc3C)c3cccc(F)c32)cc1 (centres undefined),.,-34,.,.,.
O=c1cc(-c2ccccc2)[nH]n1-c1nc2ccccc2s1,5.2µM*,88,16%,13,22
COc1cc(C(=O)N/C(=C\c2cn(S(=O)(=O)N(C)C)c3ccccc23)C(=O)NCCCO)cc(OC)c1OC,8.3µM*,-9,?,7,-21
COc1ccc2c(c1)CCc1c-2n[nH]c1C(=O)NCCC(C)C,2%,-17,93%,43*,88*
CCCN(Cc1cccs1)C(=O)Nc1cc(OC)ccc1OC,.,-3,.,.,.
SMILES,Pf growth 96h,HCMV antiviral,Pf growth 48h,Cycloheximide cs,Shiga inhibitor
Cc1sc2nc(CSCC(=O)Nc3ccc(C(=O)N(C)C)cc3)[nH]c(=O)c2c1C,-1%,0,9%,.,.
COc1ccc(OC)c(-n2c(-c3cc(-c4ccccc4)n[nH]3)n[nH]c2=S)c1,4%,17,-16%,-2,-6
O=C(c1ccccc1-c1nc(-c2ccccc2)no1)N1CCCC1,?,30,76%,22*,56*
Clc1ccccc1Cn1nnc2c(Nc3ccccc3)ncnc21,?,-15,-8%,16*,79
CCNC(=O)COc1ncnc2scc(-c3ccc(F)cc3)c12,5%,1,-1%,-2,-7
COc1ccc(S(=O)(=O)N2CCOC23CCN(S(=O)(=O)c2ccc(Cl)cc2)CC3)cc1,?,-10,12µM*,.,.
C=C(C)CNC(=S)N/N=C(\C)c1ccc(OC)cc1,-32%,-70*,13µM*,6,9
CCC(=O)Nc1ccc(S(=O)(=O)NCc2cccn2Cc2cccc(C)c2)cc1,.,-20,.,.,.
COC(=O)c1ccc(C(=O)N2CCCC(Nc3ccc(F)c(F)c3)C2)cc1 (centres undefined),1%,-9,13%,-3,-7
O=C(O)CC/C(=N\Nc1ccc(S(=O)(=O)N2CCOCC2)cc1[N+](=O)[O-])c1cccs1,12µM*,0,6.6µM*,-5,-2
O=C(NC1CCN(S(=O)(=O)c2ccccc2F)CC1)c1ccco1,4%,-28,16%,-3,33
C=C1CCN(C(C(=O)NCc2ccc(Cl)c(Cl)c2)C(C)C)S(=O)(=O)c2ccccc21 (centres undefined),.,.,.,-1,1
Cn1cc(CCNCc2cn[nH]c2-c2ccc(-c3ccccc3)cc2)cn1,-20%,33,?,31*,54*
COc1ccc(-c2ccnc(-c3ccc(O)cc3)n2)cc1,21%,-3,19%,24*,79
CC1=CC(C)[C@H](/C=N/n2c(=O)[nH]c3c([nH]c4ccc(Br)cc43)c2=O)C(C)C1 (some centres undefined),?,-74*,?,-4,-16
CCOc1ccc(NC(=O)CN2CCN(CC(=O)Nc3ccc(N(C)C)cc3)CC2)cc1,-9%,-12,39%,25*,81*
CCCOc1cccc(C(=O)N/N=C/c2ccoc2)c1,-28%,-7,18%,31*,28
CN(C)c1ccc(CN(CC2CCCO2)C(=O)COc2ccc(Cl)cc2)cc1 (centres undefined),.,-32,.,.,.
CC(C)(C)c1ccc(-c2ncccc2O)cc1,?,30,?,32*,69*
COc1ccccc1-c1ocnc1C(=O)Nc1ccc(N2CCOCC2)cc1N1CCOCC1,2%,-17,?,8,-6
CSc1nc(Sc2ccc(Cl)cc2)c2ccccc2n1,4.7µM*,-20,2.6µM*,1,-11
O=[N+]([O-])c1cccc(S(=O)(=O)N/N=C/c2ccc(O)cc2)c1,-26%,-9,13%,-1,-11
Cn1cccc1C1CCCN1CC(=O)Nc1c(Cl)cc(Cl)cc1Cl (centres undefined),.,-4,.,.,.
Cc1cccc(NCc2ccccc2)c1,-19%,0,12%,5,22
COC(=O)c1ccccc1NC(=O)C1COc2ccccc2O1 (centres undefined),-6%,0,-16%,55*,122*
C=CCNC(=S)NCCO,?,45,10%,5,-5
Cc1ccc2c(c1)[C@@H]1CN(C)CC[C@@H]1N2S(=O)(=O)c1ccc(F)cc1,?,-12,-18%,-2,-13
COc1ccccc1OCC(=O)NCCC1=CCCCC1,-20%,-21,-12%,-2,17

# Screening data as filed in PubChem BioAssay.
